# Assay results reported in the supplement of paper PMC8728848.
# This is one part of a sample in which the strongest signals are shown more often than they occur.
# Assays:
# Assay in all cases: glycan array binding signal (z-score within array); higher = stronger binding
# Conditions in all cases: glycan notation: IUPAC condensed, linker removed
# [1] = target: Fuc(a1-2)Gal(b1-3)GalNAc(b1-3)Gal(a1-4)Gal(b1-4)Glc
# Summary of the method: (§1)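 Negative Z-scores can be read as non-binding. The Z-score is calculated within each array and then averaged across arrays of one protein sequence at different concentrations or buffers and across linkers. Arrays, 3228 in all, were curated from the Consortium for Functional Glycomics database and kept only where the protein sequence was available.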
# [2] = target: Fuc(a1-2)Gal(b1-3)GlcNAc(b1-3)[Fuc(a1-2)Gal(b1-3)GlcNAc(b1-6)]GalNAc
# Summary of the method: as §1
# [3] = target: Fuc(a1-2)Gal(b1-4)[Fuc(a1-3)]GlcNAc
# Summary of the method: as §1
# [4] = target: Fuc(a1-2)[Gal(a1-3)]Gal(b1-4)GlcNAc(b1-2)Man(a1-3)[Fuc(a1-2)[Gal(a1-3)]Gal(b1-4)GlcNAc(b1-2)Man(a1-6)]Man(b1-4)GlcNAc(b1-4)GlcNAc
# Summary of the method: as §1
# [5] = target: Fuc(a1-2)[Gal(a1-3)]Gal(b1-4)[Fuc(a1-3)]GlcNAc(b1-3)GalNAc
# Summary of the method: as §1
# [6] = target: Fuc(a1-2)[GalNAc(a1-3)]Gal(b1-3)GlcNAc
# Summary of the method: as §1
# [7] = target: Fuc(a1-3)[Gal(b1-4)]GlcNAc(b1-3)GalNAc
# Summary of the method: as §1
# [8] = target: Fuc(a1-3)[Gal3S(b1-4)]GlcNAc
# Summary of the method: as §1
# [9] = target: Gal(a1-3)Gal(b1-3)GlcNAc(b1-2)Man
# Summary of the method: as §1
# Gal(a1-6)Glc = target: Gal(a1-6)Glc
# Summary of the method: as §1
# [10] = target: Gal(b1-3)GlcNAc(a1-6)Gal(b1-4)GlcNAc
# Summary of the method: as §1
# [11] = target: Gal(b1-4)GlcNAc(b1-2)Man(a1-3)[Gal(b1-4)GlcNAc(b1-2)Man(a1-6)][Gal(b1-4)GlcNAc(b1-4)]Man(b1-4)GlcNAc(b1-4)[Fuc(a1-6)]GlcNAc
# Summary of the method: as §1
# [12] = target: Gal(b1-4)GlcNAc(b1-2)Man(a1-3)[Gal(b1-4)GlcNAc(b1-2)Man(a1-6)][GlcNAc(b1-4)]Man(b1-4)GlcNAc(b1-4)[Fuc(a1-6)]GlcNAc
# Summary of the method: as §1
# [13] = target: Gal(b1-4)GlcNAc(b1-2)[Gal(b1-4)GlcNAc(b1-6)]Man(a1-6)[GlcNAc(b1-4)][Gal(b1-4)GlcNAc(b1-2)Man(a1-3)]Man(b1-4)GlcNAc(b1-4)GlcNAc
# Summary of the method: as §1
# [14] = target: Gal(b1-4)GlcNAc(b1-3)Gal(b1-3)GalNAc
# Summary of the method: as §1
# [15] = target: Gal(b1-4)GlcNAc(b1-3)Gal(b1-4)GlcNAc(b1-2)Man(a1-3)[Gal(b1-4)GlcNAc(b1-3)Gal(b1-4)GlcNAc(b1-2)Man(a1-6)]Man(b1-4)GlcNAc(b1-4)[Fuc(a1-6)]GlcNAc
# Summary of the method: as §1
# Gal3S(b1-3)GalNAc = target: Gal3S(b1-3)GalNAc
# Summary of the method: as §1
# [16] = target: GlcA3S(b1-3)Gal(b1-4)GlcNAc(b1-2)Man
# Summary of the method: as §1
# [17] = target: GlcNAc(a1-4)Gal(b1-4)GlcNAc(b1-3)Gal(b1-4)Glc
# Summary of the method: as §1
# [18] = target: GlcNAc(a1-4)Gal(b1-4)GlcNAc(b1-3)Gal(b1-4)[Fuc(a1-3)]GlcNAc(b1-3)Gal(b1-4)[Fuc(a1-3)]GlcNAc
# Summary of the method: as §1
# [19] = target: GlcNAc(b1-2)Man(a1-3)[GlcNAc(b1-2)Man(a1-6)]Man(b1-4)GlcNAc(b1-4)[Fuc(a1-6)]GlcNAc
# Summary of the method: as §1
# [20] = target: GlcNAc(b1-2)[GlcNAc(b1-4)]Man(a1-3)[GlcNAc(b1-4)][GlcNAc(b1-2)[GlcNAc(b1-6)]Man(a1-6)]Man(b1-4)GlcNAc(b1-4)[Fuc(a1-6)]GlcNAc
# Summary of the method: as §1
# [21] = target: GlcNAc(b1-2)[GlcNAc(b1-6)]Man(a1-6)[GlcNAc(b1-2)Man(a1-3)]Man(b1-4)GlcNAc(b1-4)GlcNAc
# Summary of the method: as §1
# [22] = target: GlcNAc(b1-3)Gal(b1-4)GlcNAc(b1-2)Man(a1-3)[GlcNAc(b1-3)Gal(b1-4)GlcNAc(b1-2)Man(a1-6)]Man(b1-4)GlcNAc(b1-4)GlcNAc
# Summary of the method: as §1
# [23] = target: GlcNAc(b1-3)Gal(b1-4)GlcNAc(b1-3)Gal(b1-4)GlcNAc
# Summary of the method: as §1
# [24] = target: GlcNAc(b1-3)Gal(b1-4)GlcNAc(b1-3)Gal(b1-4)GlcNAc(b1-2)Man(a1-3)[GlcNAc(b1-3)Gal(b1-4)GlcNAc(b1-3)Gal(b1-4)GlcNAc(b1-2)Man(a1-6)]Man(b1-4)GlcNAc(b1-4)[Fuc(a1-6)]GlcNAc
# Summary of the method: as §1
# [25] = target: GlcNAc(b1-3)[GlcNAc(b1-6)]GalNAc
# Summary of the method: as §1
# [26] = target: Kdn(a2-3)Gal(b1-4)[Fuc(a1-3)]GlcNAc
# Summary of the method: as §1
# Man(b1-4)GlcNAc = target: Man(b1-4)GlcNAc
# Summary of the method: as §1
# [27] = target: Neu5Ac(a2-3)Gal(b1-3)GlcNAc6S
# Summary of the method: as §1
# [28] = target: Neu5Ac(a2-3)Gal(b1-4)GlcNAc(b1-2)[Neu5Ac(a2-3)Gal(b1-4)GlcNAc(b1-4)]Man(a1-3)[GlcNAc(b1-4)][Neu5Ac(a2-3)Gal(b1-4)GlcNAc(b1-2)[Neu5Ac(a2-3)Gal(b1-4)GlcNAc(b1-6)]Man(a1-6)]Man(b1-4)GlcNAc(b1-4)GlcNAc
# Summary of the method: as §1
# [29] = target: Neu5Ac(a2-3)Gal(b1-4)GlcNAc(b1-6)GalNAc
# Summary of the method: as §1
# [30] = target: Neu5Ac(a2-3)Gal(b1-4)[Fuc(a1-3)]GlcNAc6S
# Summary of the method: as §1
# [31] = target: Neu5Ac(a2-3)Gal6S(b1-4)GlcNAc
# Summary of the method: as §1
# [32] = target: Neu5Ac(a2-3)[Neu5Ac(a2-6)]GalNAc
# Summary of the method: as §1
# [33] = target: Neu5Ac(a2-6)Gal(b1-4)GlcNAc(b1-2)Man(a1-3)[GlcNAc(b1-4)][Neu5Ac(a2-6)Gal(b1-4)GlcNAc(b1-2)Man(a1-6)]Man(b1-4)GlcNAc(b1-4)GlcNAc
# Summary of the method: as §1
# [34] = target: Neu5Ac(a2-6)Gal(b1-4)GlcNAc(b1-2)Man(a1-3)[Neu5Ac(a2-6)Gal(b1-4)GlcNAc(b1-2)Man(a1-6)]Man(b1-4)GlcNAc(b1-4)[Fuc(a1-6)]GlcNAc
# Summary of the method: as §1
# [35] = target: Neu5Ac(a2-6)Gal(b1-4)GlcNAc(b1-2)Man(a1-6)[GlcNAc(b1-2)Man(a1-3)]Man(b1-4)GlcNAc(b1-4)GlcNAc
# Summary of the method: as §1
# [36] = target: Neu5Gc(a2-3)Gal(b1-3)[Fuc(a1-4)]GlcNAc
# Summary of the method: as §1
# [37] = target: Neu5Gc(a2-8)Neu5Gc(a2-6)Gal(b1-4)GlcNAc
# Summary of the method: as §1
binder,measurement,setting,value
"Clec18Av1 (Homo sapiens), A5D8T8 (protein) MLHPETSPGRGHLLAVLLALLGTAWAEVWPPQLQEQAPMAGALNRKESFLLLSLHNRLRSWVQPPAADMRRLDWSDSLAQLAQARAALCGTPTPSLASGLWRTLQVGWNMQLLPAGLVSFVEVVSLWFAEGQRYSHAAGECARNATCTHYTQLVWATSSQLGCGRHLCSAGQAAIEAFVCAYSPRGNWEVNGKTIVPYKKGAWCSLCTASVSGCFKAWDHAGGLCEVPRNPCRMSCQNHGRLNISTCHCHCPPGYTGRYCQVRCSLQCVHGRFREEECSCVCDIGYGGAQCATKVHFPFHTCDLRIDGDCFMVSSEADTYYRARMKCQRKGGVLAQIKSQKVQDILAFYLGRLETTNEVIDSDFETRNFWIGLTYKTAKDSFRWATGEHQAFTSFAFGQPDNHGFGNCVELQASAAFNWNDQRCKTRNRYICQFAQEHISRWGPGS",glycan array binding signal (z-score),[1],-0.849
same,glycan array binding signal (z-score),[2],4.48
same,glycan array binding signal (z-score),[3],-0.818
same,glycan array binding signal (z-score),[4],3.05
same,glycan array binding signal (z-score),[5],-0.446
same,glycan array binding signal (z-score),[6],-0.502
same,glycan array binding signal (z-score),[7],1.02
same,glycan array binding signal (z-score),[8],-0.843
same,glycan array binding signal (z-score),[9],3.22
same,glycan array binding signal (z-score),Gal(a1-6)Glc,-0.747
same,glycan array binding signal (z-score),[10],4.04
same,glycan array binding signal (z-score),[11],2.24
same,glycan array binding signal (z-score),[12],0.712
same,glycan array binding signal (z-score),[13],3.23
same,glycan array binding signal (z-score),[14],3.37
same,glycan array binding signal (z-score),[15],2.85
same,glycan array binding signal (z-score),Gal3S(b1-3)GalNAc,-0.82
same,glycan array binding signal (z-score),[16],-0.197
same,glycan array binding signal (z-score),[17],-0.356
same,glycan array binding signal (z-score),[18],4.79
same,glycan array binding signal (z-score),[19],3.54
same,glycan array binding signal (z-score),[20],-0.868
same,glycan array binding signal (z-score),[21],-0.432
same,glycan array binding signal (z-score),[22],1.53
same,glycan array binding signal (z-score),[23],-0.861
same,glycan array binding signal (z-score),[24],-0.74
same,glycan array binding signal (z-score),[25],-0.808
same,glycan array binding signal (z-score),[26],0.16
same,glycan array binding signal (z-score),Man(b1-4)GlcNAc,-0.825
same,glycan array binding signal (z-score),[27],-0.859
same,glycan array binding signal (z-score),[28],-0.868
same,glycan array binding signal (z-score),[29],1.49
same,glycan array binding signal (z-score),[30],-0.818
same,glycan array binding signal (z-score),[31],-0.585
same,glycan array binding signal (z-score),[32],-0.853
same,glycan array binding signal (z-score),[33],-0.604
same,glycan array binding signal (z-score),[34],3.58
same,glycan array binding signal (z-score),[35],4.86
same,glycan array binding signal (z-score),[36],-0.646
same,glycan array binding signal (z-score),[37],0.057
